# Experimental data published in PubChem BioAssay (NCATS).
# Results filed as inconclusive are left out. Active and inactive are the calls of the source. Calls come from the whole dose curve.
# Tested on: not listed separately
# Assay: Natriuretic polypeptide receptor (hNpr1) antagonism - Pilot counterscreen GloSensor control cell line (AID 1347045)
# Details: HEK293 cGMP GloSensor cells, SNP-stimulated luminescence, 20 min; series mostly up to 38.3 µM; activity change, negative = inhibition: at the top concentration
# Procedure, shortened: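 The SNP-driven cGMP luminescence signal (50 uM, 20 min, room temperature) was measured in GloSensor HEK293 control cells. Compounds were tested as a LOPAC titration series and preincubated for 30-50 min.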
# % is set by controls: 0 for no effect and ±100 for the full control effect; potency is the fitted concentration of half-maximal effect.
SMILES,"activity change, negative = inhibition",Potency
Cc1ccc(/C(=C\CN2CCCC2)c2ccccn2)cc1,9.11% (inactive),–
C[N+](C)(C)CCCCCCCCCC[N+](C)(C)C,1.2% (inactive),–
CC[N+](C)(C)c1cccc(O)c1,11.6% (inactive),–
CC(N=C(NC#N)Nc1ccncc1)C(C)(C)C (configuration not stated),3.55% (inactive),–
CSc1ccc(C(=O)c2[nH]c(=O)[nH]c2C)cc1,7.96% (inactive),–
O=C(CCNNC(=O)c1ccncc1)NCc1ccccc1,6.85% (inactive),–
CCCN(CCC)CCc1cccc2c1CC(=O)N2,0.199% (inactive),–
CCCCNc1c(C(=O)OCC)c(C)nc2c1cnn2CC,-0.437% (inactive),–
COCC(=O)O[C@]1(CCN(C)CCCc2nc3ccccc3[nH]2)CCc2cc(F)ccc2[C@@H]1C(C)C,–,26.1 µM (active)
Nc1ncn([C@@H]2O[C@H](CO)[C@@H](O)[C@H]2O)c(=O)n1,1.54% (inactive),–
CCN(CC)CC(=O)Nc1c(C)cccc1C,-0.235% (inactive),–
CCN(CC)CCCN(c1ccccc1)C1Cc2ccccc2C1,5.15% (inactive),–
CN=C(NC#N)NCCSCc1nc[nH]c1C,0.277% (inactive),–
COc1ccc(CCN(C)CCCC(C#N)(c2cc(OC)c(OC)c(OC)c2)C(C)C)cc1OC (configuration not stated),0.689% (inactive),–
O=c1[nH]c(=O)n([C@H]2C[C@H](O)[C@@H](CO)O2)cc1Br,1.21% (inactive),–
c1ccc2c(c1)CCCC2C1=NCCN1 (configuration not stated),-0.159% (inactive),–
C[C@]12CCC(=O)C=C1CC[C@@H]1[C@@H]2CC[C@@]2(C)[C@H]1CC[C@]2(O)C(=O)CO,-0.933% (inactive),–
C[C@]12CC[C@@H]3c4ccc(O)cc4C[C@@H](CCCCCCCCCS(=O)CCCC(F)(F)C(F)(F)F)[C@H]3[C@@H]1CC[C@@H]2O (some centres not stated),-1.98% (inactive),–

SMILES,"activity change, negative = inhibition",Potency
CCCCCCCC/C=C\CCCCCCCC(=O)NCc1ccc(O)c(OC)c1,-11.8% (inactive),–
CC(C)[N+](C)(CCOC(=O)C1c2ccccc2Oc2ccccc21)C(C)C,-0.161% (inactive),–
CN(C)CCCN1c2ccccc2Sc2ccccc21,-3.6% (inactive),–
NC1=NCC2c3ccccc3Cc3ccccc3N12 (configuration not stated),0.666% (inactive),–
Cc1nc2c([nH]1)c(=O)n(C)c(=O)n2Cc1ccco1,22% (inactive),–
O=C(O)CCCCCCCC(=O)O,1.24% (inactive),–
OCCN1CCN(CCCN2c3ccccc3C=Cc3ccccc32)CC1,-1.38% (inactive),–
CC(C)(C)NCC(O)c1cc(O)cc(O)c1 (configuration not stated),11.6% (inactive),–
CN(C)[C@@H]1C(=O)C(C(N)=O)=C(O)[C@@]2(O)C(=O)C3=C(O)c4c(O)ccc(Cl)c4[C@@H](O)[C@H]3C[C@@H]12,-3.46% (inactive),–
NC(N)=NC(=O)Cc1c(Cl)cccc1Cl,5.68% (inactive),–
C[n+]1cc2c3c(ccc2c2ccc4cc5c(cc4c21)OCO5)OCO3,–,2.07 µM (active)
CN(C)CC[C@@H](c1ccc(Br)cc1)c1ccccn1,-4.38% (inactive),–
CC(=O)Nc1nnc(S(N)(=O)=O)s1,4.33% (inactive),–
COc1cc2c(cc1OC)-c1cc(=Nc3c(C)cc(C)cc3C)n(C)c(=O)n1CC2,60.7% (inactive),–
Fc1ccc(C(c2ccc(F)cc2)N2CCN(C/C=C/c3ccccc3)CC2)cc1,-14.8% (inactive),–
CC(=O)OCC1=C(C(=O)O)N2C(=O)[C@@H](NC(=O)Cc3cccs3)[C@H]2SC1,-4.72% (inactive),–
Cc1ccc(S(=O)(=O)NC(=O)NN2CCCCCC2)cc1,6.38% (inactive),–
NC/C=C/C(=O)O,0.721% (inactive),–

# Biological target: Atrial natriuretic peptide receptor 1 (Homo sapiens) (UniProt P16066)
# Sequence (P16066 whole entry, looked up): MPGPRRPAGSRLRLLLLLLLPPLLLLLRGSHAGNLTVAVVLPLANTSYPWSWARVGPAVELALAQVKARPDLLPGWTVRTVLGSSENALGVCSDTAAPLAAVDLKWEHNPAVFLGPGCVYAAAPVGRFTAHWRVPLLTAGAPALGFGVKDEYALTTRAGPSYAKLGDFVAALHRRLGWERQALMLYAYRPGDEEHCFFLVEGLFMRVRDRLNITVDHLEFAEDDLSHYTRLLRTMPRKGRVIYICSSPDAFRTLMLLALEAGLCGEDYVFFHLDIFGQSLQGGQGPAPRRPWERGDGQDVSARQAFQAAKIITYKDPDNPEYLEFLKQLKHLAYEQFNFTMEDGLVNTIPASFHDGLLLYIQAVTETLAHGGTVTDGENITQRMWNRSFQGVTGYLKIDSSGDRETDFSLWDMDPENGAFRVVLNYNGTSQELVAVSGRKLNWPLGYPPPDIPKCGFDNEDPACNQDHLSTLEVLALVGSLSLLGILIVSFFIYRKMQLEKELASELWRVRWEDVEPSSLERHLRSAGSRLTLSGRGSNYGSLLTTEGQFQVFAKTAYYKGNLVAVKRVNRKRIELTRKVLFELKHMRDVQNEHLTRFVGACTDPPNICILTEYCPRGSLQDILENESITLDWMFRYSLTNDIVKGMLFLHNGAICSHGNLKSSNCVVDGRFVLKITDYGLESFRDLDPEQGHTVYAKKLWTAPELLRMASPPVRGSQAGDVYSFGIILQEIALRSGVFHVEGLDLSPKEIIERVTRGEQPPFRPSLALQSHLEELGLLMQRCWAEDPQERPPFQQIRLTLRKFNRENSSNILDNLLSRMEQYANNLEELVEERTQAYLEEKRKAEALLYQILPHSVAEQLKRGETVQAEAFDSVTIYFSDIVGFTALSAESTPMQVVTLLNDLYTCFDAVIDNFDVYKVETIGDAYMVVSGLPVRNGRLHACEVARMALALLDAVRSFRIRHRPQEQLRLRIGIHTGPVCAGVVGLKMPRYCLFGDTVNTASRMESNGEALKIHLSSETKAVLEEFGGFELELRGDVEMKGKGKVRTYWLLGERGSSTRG
# Assay: Natriuretic polypeptide receptor (hNpr1) antagonism - Pilot screen (AID 1347049);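 note: agonist-evoked cGMP luminescence read 20 min after hNppA addition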
# Details: hNpr1 cells, antagonist mode cGMP read-out; series mostly up to 57.5 µM; activity change, negative = inhibition: at the top concentration
# Procedure, shortened: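 cGMP-sensor HEK293/hNpr1 cells, 1500/well, plated overnight at 37C. 2% GloSensor reagent, 2 h RT. Compound (23 nL pin transfer) 30 min RT, baseline luminescence pre-read. 0.1 nM hNppA, 20 min RT, post-read.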
SMILES,"activity change, negative = inhibition",Potency
Cc1ccc(/C(=C\CN2CCCC2)c2ccccn2)cc1,-0.364% (inactive),–
C[N+](C)(C)CCCCCCCCCC[N+](C)(C)C,-8.44% (inactive),–
CC[N+](C)(C)c1cccc(O)c1,2.89% (inactive),–
CC(N=C(NC#N)Nc1ccncc1)C(C)(C)C (configuration not stated),5.65% (inactive),–
CSc1ccc(C(=O)c2[nH]c(=O)[nH]c2C)cc1,-3.06% (inactive),–
O=C(CCNNC(=O)c1ccncc1)NCc1ccccc1,5.04% (inactive),–
CCCN(CCC)CCc1cccc2c1CC(=O)N2,4.03% (inactive),–
CCCCNc1c(C(=O)OCC)c(C)nc2c1cnn2CC,11.2% (inactive),–
COCC(=O)O[C@]1(CCN(C)CCCc2nc3ccccc3[nH]2)CCc2cc(F)ccc2[C@@H]1C(C)C,0.57% (inactive),–
Nc1ncn([C@@H]2O[C@H](CO)[C@@H](O)[C@H]2O)c(=O)n1,16% (inactive),–
CCN(CC)CC(=O)Nc1c(C)cccc1C,6.79% (inactive),–
CCN(CC)CCCN(c1ccccc1)C1Cc2ccccc2C1,-7.46% (inactive),–
CN=C(NC#N)NCCSCc1nc[nH]c1C,-1.74% (inactive),–
COc1ccc(CCN(C)CCCC(C#N)(c2cc(OC)c(OC)c(OC)c2)C(C)C)cc1OC (configuration not stated),2.51% (inactive),–
O=c1[nH]c(=O)n([C@H]2C[C@H](O)[C@@H](CO)O2)cc1Br,3.24% (inactive),–
c1ccc2c(c1)CCCC2C1=NCCN1 (configuration not stated),10.3% (inactive),–
C[C@]12CCC(=O)C=C1CC[C@@H]1[C@@H]2CC[C@@]2(C)[C@H]1CC[C@]2(O)C(=O)CO,0.0794% (inactive),–
C[C@]12CC[C@@H]3c4ccc(O)cc4C[C@@H](CCCCCCCCCS(=O)CCCC(F)(F)C(F)(F)F)[C@H]3[C@@H]1CC[C@@H]2O (some centres not stated),-2.58% (inactive),–

SMILES,"activity change, negative = inhibition",Potency
CCCCCCCC/C=C\CCCCCCCC(=O)NCc1ccc(O)c(OC)c1,12.9% (inactive),–
CC(C)[N+](C)(CCOC(=O)C1c2ccccc2Oc2ccccc21)C(C)C,15.2% (inactive),–
CN(C)CCCN1c2ccccc2Sc2ccccc21,5.75% (inactive),–
NC1=NCC2c3ccccc3Cc3ccccc3N12 (configuration not stated),0.0184% (inactive),–
Cc1nc2c([nH]1)c(=O)n(C)c(=O)n2Cc1ccco1,26.9% (inactive),–
O=C(O)CCCCCCCC(=O)O,3.87% (inactive),–
OCCN1CCN(CCCN2c3ccccc3C=Cc3ccccc32)CC1,-8.97% (inactive),–
CC(C)(C)NCC(O)c1cc(O)cc(O)c1 (configuration not stated),22.9% (inactive),–
CN(C)[C@@H]1C(=O)C(C(N)=O)=C(O)[C@@]2(O)C(=O)C3=C(O)c4c(O)ccc(Cl)c4[C@@H](O)[C@H]3C[C@@H]12,3.26% (inactive),–
NC(N)=NC(=O)Cc1c(Cl)cccc1Cl,2.16% (inactive),–
C[n+]1cc2c3c(ccc2c2ccc4cc5c(cc4c21)OCO5)OCO3,–,4.78 µM (active)
CN(C)CC[C@@H](c1ccc(Br)cc1)c1ccccn1,16.4% (inactive),–
CC(=O)Nc1nnc(S(N)(=O)=O)s1,19.3% (inactive),–
COc1cc2c(cc1OC)-c1cc(=Nc3c(C)cc(C)cc3C)n(C)c(=O)n1CC2,-1.13% (inactive),–
Fc1ccc(C(c2ccc(F)cc2)N2CCN(C/C=C/c3ccccc3)CC2)cc1,-2.24% (inactive),–
CC(=O)OCC1=C(C(=O)O)N2C(=O)[C@@H](NC(=O)Cc3cccs3)[C@H]2SC1,0.526% (inactive),–
Cc1ccc(S(=O)(=O)NC(=O)NN2CCCCCC2)cc1,15.2% (inactive),–
NC/C=C/C(=O)O,6.42% (inactive),–
